NR3A LBD binder = binders of NR3A ligand-binding domain, primary screen, biophysical, differential scanning fluorimetry, uHTS. Glutamate receptor ionotropic, NMDA 3A (GRIN3A) ligand-binding domain. NR3A LBD differential scanning fluorimetry, Tm shift; 0% = protein alone, 100% = glycine-bound protein. Tm shift relative to glycine control, % at 25 µM. 340,000 tested, 2.5% active;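 active means melting temperature shift of at least 10% of the positive control shift, at one fixed dose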
Rpn11 inh = Rpn11 (PSMD14) deubiquitinase inhibitors, primary screen, biochemical, fluorescence polarization, uHTS; AID 588493, 2011; 360,000 tested, 0.59% active; 26S proteasome non-ATPase regulatory subunit 14 (Homo sapiens), O00487; inhibition, % at 20 µM; human 26S proteasome, Ub4-pepOG fluorescence polarization; 20S core pre-blocked with epoxomicin;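 active means inhibition at 20 µM, scaled to each plate's controls, above about 33%, limit read from the data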
Target sequence (O00487 whole entry, looked up): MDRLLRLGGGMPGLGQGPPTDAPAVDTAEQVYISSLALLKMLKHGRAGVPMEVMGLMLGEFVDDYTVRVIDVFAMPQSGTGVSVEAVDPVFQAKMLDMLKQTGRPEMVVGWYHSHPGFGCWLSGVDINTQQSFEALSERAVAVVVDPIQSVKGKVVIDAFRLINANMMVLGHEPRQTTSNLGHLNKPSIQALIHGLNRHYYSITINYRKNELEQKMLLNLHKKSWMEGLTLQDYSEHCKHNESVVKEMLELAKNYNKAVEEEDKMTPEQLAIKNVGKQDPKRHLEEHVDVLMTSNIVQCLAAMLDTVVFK
ZTA DNA inh = blocks Epstein-Barr virus ZTA, an EBNA-1 counter-screen | P03206 | ZTA-DNA binding, fluorescence polarization | inhibition, % at 11 µM | 320,000 tested, 0.15% active; in the data active means inhibition above about 33%
EBNA-1 inh = EBNA-1 DNA-binding inhibitors, primary screen, biochemical, fluorescence polarization; inhibition, % at 14.8 µM; 300,000 tested, 0.34% active; AID 1950, 2009; in the data active means inhibition above about 28%
TPT1 inh = Candida albicans TPT1 enzyme inhibitors, primary screen, biochemical, fluorescence polarization. 300,000 tested, 0.81% active. inhibition, % at 5 µM. recombinant caTPT1, FP RNA substrate dephosphorylation. AID 1962, 2009. tRNA 2'-phosphotransferase TPT1 (Candida albicans SC5314);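 active means inhibition above the mean of all tested compounds plus 3 SD, set per screening campaign, cut at about 24% in these data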;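 further: plate controls were DMSO alone for no effect and ferristatin control at 100 nM for full effect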
dFosB act = activators of delta FosB homodimer, primary screen, biochemical, fluorescence polarization, TAMRA-CDK5 oligo, single point; Protein FosB (Mus musculus), P13346; 340,000 tested, 0.99% active; activation, % at 25 µM; purified delta FosB; percent of positive-control signal above neutral wells;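 active means mean activation above about 17%, with every replicate also reaching it, limit read from the data, passing the limit was not always enough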
Target sequence (P13346 whole entry, looked up): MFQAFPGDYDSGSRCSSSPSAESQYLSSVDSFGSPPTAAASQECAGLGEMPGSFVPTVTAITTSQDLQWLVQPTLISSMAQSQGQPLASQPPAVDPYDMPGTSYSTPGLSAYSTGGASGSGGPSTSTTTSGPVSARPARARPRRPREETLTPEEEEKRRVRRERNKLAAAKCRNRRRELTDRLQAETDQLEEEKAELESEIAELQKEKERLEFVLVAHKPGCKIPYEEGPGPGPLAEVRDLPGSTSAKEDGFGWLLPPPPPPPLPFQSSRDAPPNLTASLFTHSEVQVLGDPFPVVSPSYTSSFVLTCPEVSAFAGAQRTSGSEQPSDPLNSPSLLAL
* marks the source's active call; other numbers are inactive results; . = no result given; + = active, no number. Sampled rows, rich in hits. Any-hit rate of the full collection: about 4.5%.

SMILES	NR3A LBD binder	Rpn11 inh	ZTA DNA inh	EBNA-1 inh	TPT1 inh	dFosB act
Cc1cc(=O)[nH]c(SCC(=O)Nc2nnc(CC(C)C)s2)n1	-0.9	3.3	-6.6	-3.3	-4.8	-3.2
Cc1ccc(CNC(=O)C2CCN(S(=O)(=O)c3cccc4nonc34)CC2)cc1	-6.1	18.7	-10.3	-3.6	-2.2	20.9*
O=C(Nc1nc2ccccc2s1)c1cc2c(s1)-c1ccccc1OC2	-1.4	5.8	6.3	18.4	2.4	-4.1
CC(C#N)Sc1nnc(-c2ccccc2F)n1C1CC1 (stereo unspecified)	-3.7	0.0	-5.5	4.4	3.0	-1.7
O=[N+]([O-])c1ccc(Nc2ccc3ccccc3c2)nc1	37.6*	-0.8	-10.3	-9.5	8.3	-3.0
O=C(CSc1nnc2ccccn12)Nc1nsc(-c2ccccc2)n1	-1.9	6.9	8.8	7.8	-1.0	1.0
O=C1NC(Cc2ccccc2)c2nc3ccc(Cl)cc3c(=O)n2-c2ncccc21 (stereo unspecified)	.	-14.7	.	.	.	.
O=C(CO/N=C/c1cccc([N+](=O)[O-])c1)NC1CCCCC1	9.0	0.5	3.3	-1.7	0.2	-10.2
CN1C[C@@H]2[C@@H]3C(=O)N(C)C(=O)[C@@H]3[C@](C)(C1=O)N2C(=O)c1ccc(C(C)(C)C)cc1	-0.2	-1.1	.	.	.	0.1
Nc1ccc(N=Nc2ccccc2)cc1[N+](=O)[O-]	28.7*	1.8	.	.	.	4.0
N#Cc1ccccc1OCC(=O)NNC(=O)CCNC(=O)c1ccccc1	0.3	-0.8	.	.	.	-4.0
Cc1cccc2cc3c(N)c(C#N)sc3nc12	35.5*	13.7	3.2	1.7	-6.2	-4.5
O=C(NN=Cc1ccccc1C(=O)O)c1cccc(S(=O)(=O)Nc2cccc(C(F)(F)F)c2)c1	-3.0	3.7	.	.	.	-2.9
C[C@H](CO)N1C[C@H](C)[C@@H](CN(C)C(=O)Nc2ccc(C(F)(F)F)cc2)Oc2ccc(NC(=O)Nc3ccc4c(c3)OCO4)cc2C1=O	10.6*	3.4	.	.	.	-1.9
COc1ccc(-c2cc(C(=O)Nc3cc(C)n(Cc4ccc(Cl)cc4)n3)no2)cc1OC	-1.0	7.6	4.5	8.4	1.4	32.5*
CCOC(=O)c1c(-c2ccc(OC)cc2)csc1/N=C/N(C)C	-7.7	0.2	-17.1	-7.5	-1.3	-10.0
Cc1cccc(C2=NN(c3ccc(Br)cc3)[C@@H](C(=O)N3CCOC3=O)[C@@H]2c2ccc(Cl)cc2)c1	16.7*	2.2	.	.	.	3.9
C=CCNC(=O)c1ccc(-c2nc(-c3ccc(Cl)c(Cl)c3)cs2)cc1	31.5*	3.2	7.5	10.3	4.0	2.2
O=C(Cc1ccc(Cl)cc1)Nc1cccc(C(=O)Nc2ccccc2C(=O)O)c1	13.3*	-4.4	6.7	-5.9	-2.3	-18.5
O=C(Oc1ccc(C(=S)N2CCCCC2)cc1)c1ccccc1F	38.9*	-2.0	-14.2	-2.8	1.9	0.0
CC(C)(C)CC(=O)Nc1cc2c3c(c1)CCN3C(=O)CC2	-0.1	-5.1	-0.6	-5.5	-4.9	3.1
COc1cc(SC)ccc1C(=O)NCCNC(=O)c1nonc1N	-2.3	-0.3	6.2	-1.4	-2.1	-2.3
CCOC(=O)c1csc(COc2ccc(OC)cc2)n1	-0.1	0.9	-6.1	2.3	-1.5	-5.4
CCCN(CCC)Cc1c(C(=O)N/N=C/c2ccoc2)nnn1-c1nonc1N	5.4	-0.3	9.0	6.8	1.0	-12.5
COc1ccc(/C=C2\Cc3ccccc3C2=O)cc1OC	13.3*	-5.1	.	.	.	-6.6
SMILES	NR3A LBD binder	Rpn11 inh	ZTA DNA inh	EBNA-1 inh	TPT1 inh	dFosB act
CC(C)=CCOc1ccc([C@@H]2COc3c(ccc4c3C=CC(C)(C)O4)C2)c(O)c1	14.8*	1.8	7.1	1.0	-6.3	3.1
c1cncc(CNc2nc(-c3cccnc3)nc3ccccc23)c1	0.9	-1.1	-8.7	-12.6	-2.4	-35.8
N#Cc1ccc(CSc2nnc(NC(=O)c3ccc4ncsc4c3)s2)cc1	-18.8	-2.2	5.5	36.7*	15.1	-3.8
COc1ccc(C(=O)NCC(=O)N2CCN(c3ncccn3)CC2)cc1OC	-0.1	0.4	2.1	.	.	-5.0
CCc1ccccc1NC(=O)c1ccc(OCc2c(C)noc2C)cc1	-0.2	-0.2	.	.	.	4.0
CS(=O)(=O)c1ccc(C(=O)OCC(=O)NC(=O)C2COc3ccccc3O2)cc1[N+](=O)[O-] (stereo unspecified)	-1.9	-0.1	.	.	.	-5.8
COc1ccc(OC)c(C(=O)COC(=O)COc2ccccc2F)c1	2.6	0.9	.	.	.	-2.3
COc1ccc(C(=O)Nc2ccc(NC(=O)c3cccs3)cc2)cc1[N+](=O)[O-]	23.8*	-4.2	-1.2	-11.4	-0.7	9.8
Cc1cc(C)cc(NC(=O)Nc2ccc3c(c2)CCC3)c1	11.5*	-4.9	8.9	12.4	0.7	12.8
COc1ccc(OC)c(NC(=O)Cn2nc(C)c3ccccc3c2=O)c1	-2.9	-1.7	-7.3	-8.1	-1.1	-6.9
Nc1nc(SCC(=O)Nc2ccc([N+](=O)[O-])cc2)[nH]c(=O)c1NC(=O)c1ccc(Br)cc1	31.1*	-0.6	-16.3	-5.4	-2.2	50.2*
CCOc1cc(C(=O)O)cc(Cl)c1OC	21.4*	-2.7	8.1	-1.5	-4.7	5.8
O=C(N/C(=C/c1cccc([N+](=O)[O-])c1)C(=O)N1CCCCC1)c1cccs1	3.7	-3.8	6.1	6.3	-5.3	2.1
COc1ccc(C(=O)Nc2ccc(S(=O)(=O)N3CCCCC3)cc2)cc1	23.6*	-0.5	11.8	5.5	-3.3	-5.4
CCCCCCN1C=C/C(=C\C=C(C#N)C#N)c2ccccc21	-13.4	36.8	1.9	0.9	4.7	-23.9
N#C/C(=C/c1ccc(O)c(O)c1)c1nc2ccccc2[nH]1	19.1*	.	13.2	-3.3	21.4	-1.3
CC(=O)Nc1ccc(S(=O)(=O)Nc2ccccc2C(=O)N2CCCC2)cc1	-0.7	-0.8	8.0	0.4	-2.4	0.8
Cc1c(C(=O)Nc2ccc3c(c2)OCCO3)sc2nc(-c3ccccc3)cn12	27.1*	14.6	0.1	-6.1	1.6	0.4
CCCN(CCC)Cc1c(C(=O)N/N=C/c2cccs2)nnn1-c1nonc1N	-13.2	4.4	5.0	-4.5	-0.9	-14.3
CCCc1cc(-c2n[nH]c(=S)n2-c2cccc(C)c2)cs1	13.5*	-7.6	-4.7	-12.6	3.7	-15.2

Bioassay records deposited in PubChem by several laboratories.
